Compound activity from PubChem BioAssay.
TGFb inhibitor = inhibitors of TGF-b signaling. AID 588855. actives 1.2% (n = 410,000). Potency, µM (highest dose often 46.1 µM), hits mostly inhibitors. HepG2 CAGA-GFP TGF-b/SMAD3 reporter, GFP fluorescence, 18 h; TGF-beta stimulated, 500 pg/mL final; further: nearly all actives have a fitted effect of over 65% in size
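TGF-beta reporter screen: HEPG2 CAGA-GFP, 1% FBS, 500 pg/mL TGF-beta final, 18 h; per-cell GFP summed per well; curves fitted and categorized by class.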
HT1080 IDH1KD tx = HT-1080 IDH1 knockdown cell toxicity (counter line); Potency, µM (titrated, usually from 46.1 µM), most hits filed as cytotoxic; AID 686971; HT-1080 IDH1 knockdown viability, ATP luminescence, 48 h; actives 2% (n = 360,000)
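IDH1KD HT-1080 cells, 750/well, RPMI + 5% FBS; compound pinned after 2 h settling; 48 h, 37 °C; CellTiter-Glo luminescence; % activity normalised to DMSO and no-cell wells; curves fitted, classed by r2 and efficacy.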
HT1080-NT tox = kills 2HG-producing HT-1080-NT fibrosarcoma cells; actives 1.6% (n = 360,000); Potency, µM (series often up to 46.1 µM), usual class: cytotoxic; HT-1080-NT fibrosarcoma viability, CellTiter-Glo ATP luminescence, 48 h;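 further: NT is the 2HG producing partner of a matched IDH1 knockdown line; nearly all actives have a fitted effect of over 55% in size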
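750 cells/well, RPMI + 5% FBS; 2 h settle, compound pin-transfer, 48 h at 37 degrees C. CellTiter-Glo 10 min RT, luminescence. Normalized to DMSO and media-only wells.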
Giardia killer = Giardia lamblia killing; Giardia lamblia trophozoite viability; activity change, % at 7.66 µM, hits read low; actives 0.15% (n = 340,000); AID 540267; in the data active means activity change below about -80%; inconclusive means between about -30% and that limit;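 further: parasites exposed to compound for two days anaerobically before the ATP read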
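ATP-content bioluminescence gauges trophozoite survival. Cells (100/well) receive compound and incubate anaerobically for 48 hrs at 37 deg C; detection reagent follows for 15-30 min at room temperature.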
HepG2 viability = HepG2 cytotoxicity, counter-screen for TGF-b inhibitors. HepG2 CAGA-GFP viability, ATP luminescence, 18 h. Potency, µM (titrated, usually from 46.1 µM), most hits filed as cytotoxic. actives 0.76% (n = 410,000). AID 588856
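CellTiter-Glo luminescence gave cytotoxicity after 18 hours at 37 degrees C. The cells were HepG2 CAGA-GFP in 1% FBS DMEM, stimulated with 500 pg/mL TGF-beta after compound addition. %Activity was normalised to no-cell wells (complete cell-killing) and DMSO (no toxicity), and curves were fitted and classified.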
IL-1B inflam inh = inhibitors of inflammasome signaling (IL-1 beta secretion). THP-1 LPS/ATP IL-1B secretion, AlphaLISA, 16 h; active compounds read low. activity change, % at 57.5 µM. actives 4.7% (n = 360,000); in the data active means activity change below about -50%; inconclusive means mostly about -30% to -49%
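THP-1 cells pretreated 1 hr with compounds (up to 57.5 uM final), then stimulated with LPS (250 ng/mL final) plus ATP (1.25 mM final); secreted IL-1B measured by AlphaLISA after 16 hr, decreased signal indicating inhibition.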
Numbers stand for hits; i = inactive; ? = inconclusive; nt = no result given; [ ] = another dose, or the depositor's remark. Shown are actives, neighbours in structure and some others; about 6.5% of the full set was active somewhere. Unless noted, the call rests on the fitted dose curve; in most records, active means well fitted curve in the direction sought with a large enough effect; inconclusive means small, poorly fitted or top-dose-only effect, or another doubt; inactive means no such curve, though single readings can be large; an effect the other way counts as inactive or inconclusive.

SMILES | TGFb inhibitor | HT1080 IDH1KD tx | HT1080-NT tox | Giardia killer | HepG2 viability | IL-1B inflam inh
CS(=O)(=O)c1ccc(C(=O)OCC(=O)NC23CC4CC(CC(C4)C2)C3)cc1[N+](=O)[O-] | ? | i | ? | i | i | -106.7
Cn1ncc(Cl)c1C(=O)NCc1ccco1 | i | i | i | i | i | i
Cc1cc(C)c2c(N)c(S(=O)c3ccc(C(C)(C)C)cc3)sc2n1 (stereo unspecified) | ? | i | i | i | i | -67
Cc1cc(C(=O)C(C)OC(=O)c2ccc(NC(=O)CC#N)cc2)c(C)n1-c1ccccc1 (stereo unspecified) | i | i | ? | i | i | -56
C[C@H](CO)N1C[C@H](C)[C@@H](CN(C)S(=O)(=O)c2ccccc2)Oc2c(NC(=O)NC3CCCCC3)cccc2C1=O | i | i | i | i | i | -50.8
COc1cccc(/C=C2/C(=O)NN(c3ccc(F)cc3)C2=O)c1 | i | i | i | i | i | i
CCOc1ccc(Br)cc1/C(C)=N\NC1=NCCN1 | i | ? | 21µM | i | i | -80
CCN(CC)c1ccc2nc3ccc(N)cc3[n+](-c3ccccc3)c2c1 | ? | 5.8µM | 10µM | i | i | i
O=C(CCc1nc2ccccc2c(=O)[nH]1)NCCN1C(=O)S/C(=C\c2ccccc2Cl)C1=O | i | i | i | i | i | i
COc1ccc(C(=O)Nc2ccc3c(c2)OCCO3)cc1 | i | ? | i | ? | i | i
Cc1cc(C)nc(NN=C(c2ccccc2)c2ccccc2)n1 | 11.2µM | i | i | i | i | i
O=[N+]([O-])c1cc(S(=O)(=O)Nc2ccccc2)ccc1NCc1ccccc1 | ? | i | i | i | i | i
CC(=O)c1cccc(NC(=O)COC(=O)CCC(=O)c2cccs2)c1 | i | i | i | i | i | i
COc1ccc(CCN=c2c([N+](=O)[O-])nn(-c3cccc(C)c3)n2O)cc1OC | ? | i | i | ? | i | i
CCN1CCN(c2cc(C)nc(-c3ccccc3O)n2)CC1 | i | i | i | i | i | -69
CCCCNC(=S)N/N=C1\C(=O)c2cccc3cccc1c23 | i | i | i | i | i | i
O=C(NCC(c1ccco1)N1CCCC1)c1ccc(Cl)c(S(=O)(=O)N2CCc3ccccc32)c1 (stereo unspecified) | ? | ? | i | i | i | -55
CC(C)C(NC(=O)c1ccc(C(C)(C)C)cc1)C(=O)NCCc1ccccn1 (stereo unspecified) | i | i | i | i | i | i
COc1ccc(OCC(O)Cn2c(=N)n(Cc3ccccc3)c3ccccc32)cc1 (stereo unspecified) | ? | 11µM | ? | i | i | -97
CN(C1=C(N2CCCCC2)C(=O)c2ccccc2C1=O)c1ccccc1 | 18µM | ? | ? | i | i | -82
Cc1cccc(C(=O)Nc2ccc(C(=O)c3ccccc3)cc2)c1 | i | i | i | i | i | -80
CCn1c(SCC(=O)Nc2oc(C)c3c(C)n[nH]c(=O)c23)nc2sc(C)c(C)c2c1=O | i | i | i | i | i | i
CCCCc1nn2c(=O)cc(COC(=O)c3ccc(NC(=O)c4cccs4)cc3)nc2s1 | i | nt | nt | nt | i | nt
COc1ccc(N2CCc3c(C)nc4c(OC)cc(OC)cc4c32)cc1 | i | 23µM | ? | i | i | nt
COc1cc(/C=C2/SC(=S)N(Cc3ccccc3)C2=O)ccc1O | i | i | i | i | i | -82.3
SMILES | TGFb inhibitor | HT1080 IDH1KD tx | HT1080-NT tox | Giardia killer | HepG2 viability | IL-1B inflam inh
CCc1ccccc1NC(=O)c1cc(C2CC2)on1 | i | i | i | i | i | i
COC(=O)[C@@H]1Cc2c([nH]c3ccccc23)C(C)(C)N1C(=O)CCl | ? | 18µM | ? | i | i | -98
O=C(C1CCCN(c2ncnc3c2nc2n3CCCCC2)C1)N1CCN(c2cccc(Cl)c2)CC1 (stereo unspecified) | 11.2µM | ? | ? | i | i | ?
CCC(=O)N1CCc2cc(S(=O)(=O)NC(C(=O)NCc3ccccc3)C(C)C)ccc21 (stereo unspecified) | i | i | i | i | i | i
COc1cc(CCC(=O)Nc2cccc(C(F)(F)F)c2)cc(OC)c1OC | i | i | i | i | i | i
Cc1cc(C)n2c(SCc3cccs3)nnc2n1 | i | i | i | i | i | i
N#C/C(=C/c1ccc(-c2ccc(Br)cc2)o1)C(=O)NC1CCCCC1 | i | i | i | i | i | -54.5
CCNC(=S)N(CCc1c(C)[nH]c2ccc(Cl)cc12)Cc1ccco1 | ? | ? | ? | i | i | -59
O=C(/C=C/c1ccccc1)NCCSCc1ccc(Cl)cc1 | i | i | i | i | i | i
OCCN1CCN(C2CCC(c3ccc(F)cc3)c3ccc(F)cc32)CC1 (stereo unspecified) | 20µM | 23µM | 18µM | i | i | -76
O=C(N/N=C\c1ccc(-c2ccc([N+](=O)[O-])cc2)o1)c1ccc2c(c1)OCO2 | i | i | i | i | i | i
COc1cc(NC(=O)C(c2ccccc2)c2ccccc2)c(C(=O)O)cc1OC | i | i | i | i | i | i
CCOC(=O)c1c(C)[nH]c(C2=NNC(=NC3CC3)SC2)c1C | i | i | i | i | i | -50
Cc1nc2c(nc1C)C(=O)c1ccccc1C2=O | 2.24µM | 18.4µM | ? | ? | 3.55µM | i
S=C(NCc1ccco1)NC1CCCc2ccccc21 (stereo unspecified) | i | i | i | i | i | i
Cc1ccc(-c2nc(NCCN(C)C)c3ccccc3n2)cc1 | ? | 21µM | ? | i | i | -95
CC(=O)c1cccc(NS(=O)(=O)c2ccc3[nH]c4c(c3c2)CCCCC4)c1 | ? | nt | nt | nt | i | nt
O=C(Nc1ccccn1)c1ccc(-c2ccccc2)cc1 | i | ? | ? | ? | i | -59
Cc1ccc(C(=O)CCC(=O)Nc2ccc(Cl)c(S(=O)(=O)Nc3cccc(Cl)c3)c2)cc1 | i | i | i | i | i | i
COc1ccc(-c2csc(N(Cc3ccco3)C(=O)c3cccs3)n2)cc1 | i | i | i | i | i | i
CC(=O)Nc1cccc(-c2cnc(N)c(C(=O)c3cccnc3)n2)c1 | 10µM | i | i | i | i | -98.7
CC(O)c1nc2ccccc2n1Cc1nnc(-c2ccc(Cl)cc2)o1 (stereo unspecified) | i | i | i | i | i | i
Nc1c(Cl)c(Cl)nc(C(=O)OCC(=O)N2CCCC2=O)c1Cl | ? | i | i | i | i | i
COc1ccc(CC(N)c2csc(NC(=O)Nc3cccc(C(F)(F)F)c3)n2)cc1 (stereo unspecified) | ? | 16.4µM | 18.4µM | nt | i | -57.2
COc1ccc(C(=O)N2CCN(c3nc(C4CC4)nc4sc(C)c(C)c34)CC2)cc1 | ? | i | i | ? | i | -65
